Assays:
Conditions in all cases: concentration: 1 μM, replicates: in singlicate; n = 1
PCTK2 = tested on: T1, PCTK2
T1 construct: gene CDK17

PCTK3 = tested on: T2, PCTK3
T2 construct: gene CDK18

PDGFRA = tested on: PDGFRA
PDGFRB = tested on: PDGFRB
PDPK1 = tested on: PDPK1
PFTAIRE2 = tested on: PFTAIRE2
PFTK1 = tested on: T3, PFTK1
T3 construct: gene CDK14

PHKG1 = tested on: PHKG1
PHKG2 = tested on: PHKG2
PIK3C2B = tested on: PIK3C2B
PIK3C2G = tested on: PIK3C2G
PIK3CA = tested on: PIK3CA
PIK3CB = tested on: PIK3CB
PIK3CD = tested on: PIK3CD
PIK3CG = tested on: PIK3CG
PIK4CB = tested on: T4, PIK4CB
T4 construct: gene PI4KB

PIKFYVE = tested on: PIKFYVE
PIM1 = tested on: PIM1
PIM2 = tested on: PIM2
PIM3 = tested on: PIM3
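Further: KINOMEscan kinase panel screen.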

Structure (SMILES) | %Inh (PCTK2) | %Inh (PCTK3) | %Inh (PDGFRA) | %Inh (PDGFRB) | %Inh (PDPK1) | %Inh (PFTAIRE2) | %Inh (PFTK1) | %Inh (PHKG1) | %Inh (PHKG2) | %Inh (PIK3C2B) | %Inh (PIK3C2G) | %Inh (PIK3CA) | %Inh (PIK3CB) | %Inh (PIK3CD) | %Inh (PIK3CG) | %Inh (PIK4CB) | %Inh (PIKFYVE) | %Inh (PIM1) | %Inh (PIM2) | %Inh (PIM3)
O=C1NC(=O)C(c2ccccc2Cl)=C1Nc1cccc(Cl)c1 [SB-342409] | 0% | 31% | 0% | 13% | 13% | 21% | 13% | 0% | 0% | 0% | 0% | 0% | 0% | 0% | 0% | 0% | 0% | 0% | 0% | 0%
CC(=O)Nc1cn2nc(Oc3cccc(NC(=O)c4cccc(C(F)(F)F)c4)c3)ccc2n1 | 0% | 6% | 99.6% | 100% | 9% | 0% | 3% | 31% | 0% | 0% | 0% | 0% | 0% | 0% | 0% | 0% | 0% | 9% | 9% | 0%
Cl.Cl.NC(CNC(=O)c1cc(Br)c(-c2ccnc3[nH]ccc23)s1)c1ccccc1 (stereo not drawn) [GSK1322949] | 14% | 0% | 8% | 63% | 76% | 40% | 22% | 74% | 56% | 0% | 0% | 1% | 0% | 0% | 22% | 0% | 0% | 40% | 0% | 34%
CS(=O)(=O)c1cccc(CNc2nc(Nc3ccc4c(c3)CCC(=O)N4)ncc2C(F)(F)F)c1 | 0% | 4% | 15% | 62% | 32% | 14% | 10% | 0% | 3% | 0% | 9% | 0% | 3% | 0% | 0% | 0% | 28% | 10% | 0% | 32%
CN(C)CCOc1ccc(-c2cc(-c3ccc(Cl)c(O)c3)c(-c3ccncc3)[nH]2)cc1.Cl.Cl [SB-684387] | 13% | 1% | 12% | 30% | 0% | 20% | 19% | 0% | 0% | 10% | 30% | 9% | 54% | 8% | 13% | 26% | 45% | 22% | 0% | 13%
Cc1ccc(O)cc1Nc1ccnc2ccc(C(C)(C)C)cc12 [GW856805] | 14% | 5% | 64% | 62% | 52% | 12% | 21% | 24% | 0% | 23% | 39% | 13% | 40% | 56% | 22% | 47% | 18% | 37% | 5% | 18%
COc1cccc(-c2nc(-c3ccccc3)[nH]c2-c2ccncc2)c1 [SB-610250] | 0% | 14% | 0% | 0% | 0% | 14% | 16% | 0% | 0% | 0% | 0% | 0% | 0% | 0% | 0% | 13% | 63% | 1% | 0% | 0%
Nc1ncc(-c2cn[nH]c2)c2scc(-c3ccc4c(c3)CCN4C(=O)Cc3ccccc3)c12 [GSK2593067] | 0% | 29% | 96% | 100% | 65% | 0% | 0% | 0% | 0% | 0% | 0% | 0% | 0% | 5% | 0% | 25% | 0% | 0% | 0% | 0%
CC(C)c1nc(-c2ccc(F)c(NS(=O)(=O)c3c(F)cccc3F)c2)c(-c2ccnc(Nc3ccc(N4CCOCC4)nc3)n2)s1 [GSK1804250] | 94.9% | 76% | 88% | 99.6% | 11% | 11% | 71% | 0% | 9% | 17% | 0% | 0% | 0% | 10% | 0% | 0% | 66% | 7% | 0% | 0%
COC(=O)Nc1nc2cc(Oc3ccc(NC(=O)Nc4cccc(SC)c4)cc3)ccc2[nH]1.Cl [GW697999] | 6% | 26% | 99.4% | 100% | 0% | 15% | 20% | 3% | 34% | 0% | 85% | 0% | 0% | 0% | 0% | 0% | 0% | 12% | 0% | 0%
CC(C)NCC(Cc1ccccc1)NC(=O)c1cc(Br)c(-c2ccnc3[nH]ccc23)s1.Cl.Cl (stereo not drawn) [GSK1383281] | 13% | 0% | 37% | 74% | 0% | 0% | 27% | 0% | 16% | 0% | 0% | 0% | 0% | 0% | 0% | 0% | 0% | 11% | 0% | 0%
Cn1cc(-c2ccc3c(c2)CCN3C(=O)Cc2cc(F)cc(F)c2F)c2c(N)ncnc21 [GSK2634140] | 0% | 7% | 59% | 98% | 0% | 3% | 10% | 0% | 0% | 82% | 0% | 0% | 62% | 0% | 7% | 0% | 0% | 12% | 0% | 0%
CCNc1nccc(-c2c(-c3ccc(F)cc3)ncn2C2CCN(C)CC2)n1 | 0% | 0% | 0% | 0% | 15% | 0% | 1% | 1% | 12% | 1% | 26% | 0% | 0% | 0% | 10% | 0% | 0% | 6% | 4% | 30%
Cn1cc(-c2ccc3c(c2)CCN3C(=O)Cc2cc(F)cc(C(F)(F)F)c2)c2c(N)ncnc21 [GSK2635225] | 14% | 15% | 93% | 100% | 2% | 22% | 22% | 0% | 3% | 0% | 47% | 0% | 8% | 0% | 0% | 0% | 0% | 2% | 0% | 6%
O=C(Nc1n[nH]c2nc(-c3ccccc3)ccc12)C1CC1 [SB-708999] | 23% | 36% | 16% | 31% | 34% | 8% | 29% | 12% | 1% | 0% | 9% | 11% | 0% | 41% | 5% | 0% | 28% | 0% | 16% | 0%
COc1ccc(C)c(Nc2ccnc(Nc3ccc(-c4cnc[nH]4)cc3)n2)c1.Cl [GW784041] | 10% | 2% | 0% | 76% | 0% | 0% | 0% | 0% | 8% | 0% | 11% | 0% | 0% | 0% | 11% | 58% | 0% | 0% | 9% | 0%
COc1cc(Nc2nccc(N3CCC(NS(=O)(=O)c4ccc(NC(C)=O)cc4)CC3)n2)cc(OC)c1OC [GSK1379825] | 0% | 25% | 6% | 90% | 21% | 0% | 5% | 0% | 0% | 0% | 9% | 0% | 0% | 91.6% | 99.7% | 9% | 82% | 0% | 0% | 0%
COc1cccc(CC(=O)N2CCc3cc(-c4cn(C)c5ncnc(N)c45)ccc32)c1 [GSK2608899] | 0% | 4% | 88% | 99.2% | 20% | 12% | 0% | 0% | 0% | 83% | 0% | 6% | 14% | 0% | 27% | 0% | 0% | 19% | 0% | 2%
c1ccc(Oc2ccc(Nc3ccnc4cc(-c5ccc(CN6CCCCC6)o5)ccc34)cc2)nc1 [GW567143] | 0% | 11% | 82% | 98.6% | 0% | 7% | 9% | 5% | 0% | 0% | 0% | 0% | 0% | 0% | 0% | 0% | 0% | 0% | 0% | 0%
CN(C)c1ncnc2nc[nH]c12 [SKF-31736] | 0% | 0% | 0% | 0% | 0% | 0% | 5% | 0% | 0% | 11% | 0% | 13% | 0% | 0% | 8% | 1% | 21% | 5% | 0% | 8%
Cc1cc(-c2c(-c3ccc(F)cc3)ncn2CCCN2CCOCC2)nc(N)n1 [SB-222517] | 0% | 0% | 0% | 16% | 0% | 0% | 0% | 12% | 0% | 28% | 20% | 23% | 0% | 0% | 36% | 46% | 0% | 11% | 26% | 15%

Reference: article PMC5540273 (PLoS ONE, 2017)
